# Compound activity deposited in PubChem by National Center for Advancing Translational Sciences (NCATS).
# Most compounds without a hit are left out; they make up all but 6% or so of the library.
# PLK1 PBD inh = PLK1 (human) polo-box domain binding inhibition | P53350 | Plk1 PBD binding of FITC phosphopeptide, fluorescence polarization | Potency, µM, without a hit: max response, negative = inhibition, hits mostly inhibitors | hit rate 2.8% among 360,000; also: series mostly up to about 57 µM; nearly all actives have a fitted effect of over 65% in size
# Target sequence (P53350 whole entry, looked up, the tested form may be a part): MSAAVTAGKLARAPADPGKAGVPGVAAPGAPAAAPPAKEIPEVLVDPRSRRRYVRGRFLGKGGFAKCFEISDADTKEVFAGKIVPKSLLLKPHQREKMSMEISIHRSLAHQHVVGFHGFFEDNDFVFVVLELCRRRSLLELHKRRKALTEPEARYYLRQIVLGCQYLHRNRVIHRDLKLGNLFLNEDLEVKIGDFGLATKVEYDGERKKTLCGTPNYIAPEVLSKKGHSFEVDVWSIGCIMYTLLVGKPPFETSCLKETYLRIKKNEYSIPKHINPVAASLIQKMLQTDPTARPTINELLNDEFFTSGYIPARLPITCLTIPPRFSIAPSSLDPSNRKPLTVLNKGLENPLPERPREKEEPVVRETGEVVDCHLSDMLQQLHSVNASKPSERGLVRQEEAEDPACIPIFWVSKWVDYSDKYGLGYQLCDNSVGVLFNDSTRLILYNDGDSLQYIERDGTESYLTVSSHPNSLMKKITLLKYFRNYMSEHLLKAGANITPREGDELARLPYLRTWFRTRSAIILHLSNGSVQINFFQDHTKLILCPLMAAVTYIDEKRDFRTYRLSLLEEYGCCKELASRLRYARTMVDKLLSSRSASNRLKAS
# Tau fibril ThT = inhibitors of human tau fibril formation, thioflavin T binding. hit rate 2.1% among 270,000. recombinant tau K18 P301L, heparin-induced fibrillization, ThT fluorescence. Potency, µM (titrated, usually from 57.4 µM), for the others: at the highest dose activity, negative = inhibition, most hits filed as inhibitors; also: nearly all actives have a fitted effect of over 55% in size
#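 Heparin-induced fibrillization of the P301L-mutant K18 repeat-domain fragment of human tau was followed by ThT binding in quantitative high-throughput format.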
# VDR inh = blocks the human vitamin D receptor. VDR-SRC2-3 peptide fluorescence polarization, 2 h. Potency, µM, inactives show max response, negative = inhibition, hits mostly inhibitors. hit rate 0.93% among 400,000
#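 Two reagent solutions held at 4 deg C in the dark were dispensed, compounds pinned at 23 nl, and the mixture incubated 2 h at room temperature. Read-out: fluorescence polarization of VDR–SRC2-3 peptide binding.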
# Tau fibril FP = inhibitors of human tau fibril formation. AID 1468. K18 P301L tau heparin fibrillization, Alexa594 FP, 6 h. hit rate 0.39% among 280,000. Potency, µM (doses to about 57.7 µM), for the others: at the highest dose activity, negative = inhibition, actives largely listed as inhibitors; also: nearly all actives have a fitted effect of over 55% in size
#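 Steps: dispense K18 P301L tau (15 uM plus 0.24 uM Alexa 594 tracer, final) in pH 7 sodium acetate; add compound; add heparin (20 uM final); incubate 6 hr, 37 C; add ThT (30 uM final); after 1 hr ambient, read FP.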
# Sfp PPTase inh = inhibitors of Bacillus subtilis Sfp phosphopantetheinyl transferase; Biochemical Sfp PPTase activity, qHTS; hit rate 3.5% among 310,000; AID 1490; Potency, µM, inactives show largest response in the series, negative = inhibition, hits mostly inhibitors;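 also: the enzyme is Sfp with the accession as filed and its product quenches rhodamine fluorescence; 0% = enzyme reaction without inhibitor and -100% = no enzyme wells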
#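 Fluorescence-quenching assay: 15 nM Sfp-PPTase preincubated 15 min at room temperature with compound, then 5 uM rhodamine-CoA and 12.5 uM BHQ-2-labelled YbbR peptide added. Fluorescence (ex 525/em 598 nm) read at start and after 30 min; difference gives rate.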
# Tau fluor counter = counter-screen for tau fibril formation inhibitors; tau K18 P301L Alexa594 fluorescence, heparin fibrillization; Potency, µM (top dose mostly 57.7 µM), without a hit: top-dose activity change, negative = decrease; hit rate 0.93% among 280,000; also: nearly all actives have a fitted effect of over 55% in size
#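 Human tau K18 P301L (15 uM unlabeled, 0.24 uM Alexa 594-labeled) in 100 mM sodium acetate pH 7 with 20 uM heparin, 6 hr at 37 C. ThT 30 uM added, 1 hr ambient; Alexa 594 FP and total fluorescence read at 555/632 nm.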
# * hit, by the source's call; u = inconclusive; x = no result given; [ ] = another dose, or the depositor's remark. Calls follow the shape of the dose curve; as a rule, active = well fitted curve in the direction sought with a large enough effect; inconclusive = small, poorly fitted or top-dose-only effect, or another doubt; inactive = no such curve, though single readings can be large; an effect the other way counts as inactive or inconclusive. Unless noted, % is scaled to controls: 0 for no effect and ±100 for the full control effect; potency is read from the fitted curve at half-maximal effect.
SMILES,PLK1 PBD inh,Tau fibril ThT,VDR inh,Tau fibril FP,Sfp PPTase inh,Tau fluor counter
CCc1nc(SCC(=O)Nc2ccc(N(C)C)cc2)n[nH]1,2%,x,-17%,x,x,x
Cc1ccc2nc(SCC(=O)Nc3ccc(C)c([N+](=O)[O-])c3)[nH]c2c1,-3%,u,-10%,u,1%,u
CC(C)(C)c1ccc(CC(=O)N2CCC2(C)C(=O)NS(=O)(=O)c2ccccc2Cl)cc1 (stereo not drawn),-12%,x,x,x,x,x
C[C@@H]1CC=C[C@H]2[C@H]1C(=O)N(Cc1ccccc1)[C@H]2c1ccc2ccccc2c1Br,24µM*,-6%,-30%,6%,-13%,-1%
Cc1cccc(-c2nnc(SCc3ccccc3)o2)c1,-17%,-20%,-3%,-13%,-12%,-14%
COc1ccccc1NC(=O)c1cnc(SCC(=O)N2CCCc3ccccc32)n(C)c1=O,x,u,8%,u,x,-5%
NC(=O)c1ccccc1N/C=C/C(=O)c1ccc(Cl)cc1,-7%,-16%,20%,-11%,-3%,-18%
C[C@@H](C(=O)Nc1ccc2ccccc2c1)[C@H]1C[C@]1(C)[C@H](NC(=O)c1ccccc1)c1ccccc1,x,1%,x,u,14%,-17%
CNC(=O)CO/N=C/c1ccc(N(C)C)cc1,6%,-12%,6%,5%,17%,-6%
C=C(C(C)=O)C(O)c1ccccc1 (stereo not drawn),x,-12%,-3%,8%,-19%,3%
Cc1cccc(C2NC(=O)c3c(sc(C)c3C)N2)c1O (stereo not drawn),-21%,16µM*,-2%,-10%,89µM*,-14%
Cn1ccnc1Sc1ccc(C=O)cc1[N+](=O)[O-],u,-8%,9%,3%,-5%,-3%
CC(C)CC(=O)/C(=C/c1ccc(N(C)C)cc1)n1cncn1,11%,x,-6%,x,10%,x
COc1cccc2[nH]c3ccccc3c(=O)c12,-4%,x,-7%,x,7%,x
CCOC(=S)SCC(=O)Nc1nccs1,-24%,u,-27%,-10%,71µM*,-11%
COc1ccc(Nc2ncccc2C(=O)Nc2ccccc2)cc1,2.7µM*,-4%,-27%,-4%,-13%,-4%
O=C(O)/C=C/c1ccc2noc(-c3ccccc3)c2c1,-12%,-17%,-11%,2%,50µM*,-2%
O=C(NCC1CCCO1)c1ccc2c(c1)N(Cc1ccccc1)C(=O)CS2 (stereo not drawn),30µM*,x,-18%,x,3%,x
Cc1ccc(/C=C2\SC(N3CCN(C(c4ccccc4)c4ccccc4)CC3)=NC2=O)o1,-10%,5%,u,3%,4µM*,7%
COc1ccc(C(=O)NNC(=O)C2CCCO2)cc1 (stereo not drawn),27µM*,-1%,u,6%,23%,-5%
CNCCCOc1ccc(C(C)(C)c2ccccc2)cc1,x,-4%,x,5%,56µM*,-7%
Cc1ccc(-n2c(=O)c3c(cnn3C)n(CC(=O)Nc3c(C)cccc3C)c2=O)cc1,x,-7%,-10%,u,x,-11%
COc1ccc(CC(=O)N/N=C/c2cccn2-c2ccc([N+](=O)[O-])cc2)cc1OC,-9%,-12%,11%,7%,56µM*,-19%
COc1ccccc1-c1cc(=O)c2cccc(OC)c2o1,x,u,7%,-15%,3%,-23%
O=C(O)C1C2CC(C(Br)C2Br)C1C(=O)O (stereo not drawn),4%,x,-17%,x,x,x
SMILES,PLK1 PBD inh,Tau fibril ThT,VDR inh,Tau fibril FP,Sfp PPTase inh,Tau fluor counter
CCOc1cc2c(cc1OC)C(c1cccc([N+](=O)[O-])c1)NCC2 (stereo not drawn),4.7µM*,-1%,u,-1%,0%,3%
CCOC(=O)c1cc(-c2cccnc2)nn1-c1ccccc1C,27µM*,2%,u,7%,-6%,5%
Cc1cccc(NC2=CC(c3cccc(Br)c3)N(c3cccc(C)c3)C2=O)c1 (stereo not drawn),x,-11%,u,-6%,x,-13%
NC1(C(=O)O)CCc2cc(C(=O)O)ccc21 (stereo not drawn),x,u,-6%,-17%,u,-14%
CC(=O)Nc1ccc(NS(=O)(=O)c2c(Cl)cccc2Cl)cc1,27µM*,-6%,-26%,-2%,79µM*,-15%
N#Cc1c2c(c(=S)n(-c3ccccc3)c1N)CCCC2,2.7µM*,u,-17%,-4%,32µM*,-10%
Cc1nn(C)c(C)c1S(=O)(=O)N1CCCC(C(=O)NC2CCCCCC2)C1 (stereo not drawn),27µM*,-6%,u,2%,16%,-5%
N#CCCN(C(=O)COC(=O)CNC(=O)c1cccs1)c1ccc(F)cc1,4%,x,-6%,x,x,x
COC(=O)C(=Cc1cc(Br)c(OC)c(Br)c1)C(=O)OC,x,u,8.9µM*,0%,u,u
N#C/C(=C(/O)c1ccccc1F)c1nc2cc(C(F)(F)F)ccc2s1,27µM*,-16%,-2%,9%,1%,-12%
CN(C)Cc1c(-c2ccc(Cl)cc2)nc2ccc(Cl)cn12,-13%,-7%,-10%,-2%,18%,0%
CCCCNC(=O)CCC(=O)Nc1ccc2nc(N3CCC(C)CC3)cc(C)c2c1,-3%,-17%,3%,16%,-1%,-24%
Cc1ccc(/C(N)=N/OC(=O)CCc2ccccc2)cc1,-8%,32µM*,0%,u,-13%,u
COc1cc(C=Nc2cccc(C)c2)c(O)c([N+](=O)[O-])c1,-27%,7.9µM*,-15%,-4%,12%,-6%
COc1ccccc1NC(=O)c1ccccc1S(=O)(=O)c1ccc([N+](=O)[O-])cc1,-8%,x,-1%,x,3%,x
CCC(CC)CN1CCC(CN2C(=S)NC[C@@H]2CC(C)C)CC1,-10%,x,-3%,x,x,x
COc1ccccc1NC(=S)NC(=O)Cc1ccc(Cl)cc1,-5%,x,-2%,x,23%,x
CC1(C)CC(c2nc(-c3ccc(Br)cc3)cs2)CCS1 (stereo not drawn),3.8µM*,-3%,u,6%,-3%,-7%
COC(=O)c1c(N)n(-c2ccc(NC(C)=O)cc2)c2nc3ccccc3nc12,-6%,u,-11%,12%,-6%,-8%
